For 29 compounds, outcome and AC50 results are on record in PubChem BioAssay (EPA / NIEHS).

Records with an inconclusive call do not appear. Activity calls are given as the source filed them. Rule for the calls: active = hit-call score of the fitted dose curve at least 0.9, where 1 is the maximum; inconclusive = response in the unintended direction; inactive = score below 0.9.

One assay can be described thus: Tanguay_ZF_120hpf_PIG_legacy: (Legacy) Oregon State University Tanguay Lab 120 Hour Post-fertilization zebrafish Assay for Pigmentation Malformation (AID 2283650). The method in brief: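 Pronase dechorionation at 4 hpf; embryos plated at 6 hpf, one per well; static exposure, sealed and foil-covered, 28C, to 120 hpf; pigmentation read by brightfield, binary; DMSO 0.64% baseline, 5uM trimethyltin chloride positive control.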
`C=CCCCCCCCCC(=O)O`: the result was inactive.
Still for that read-out and setting: for `Cn1c(=O)cc(Oc2ccc(F)cc2F)c2cnc(NCC(C)(C)O)nc21` the value was “inactive”.
For the compound `CC[C@H]1OC(=O)[C@H](C)[C@@H](O[C@H]2C[C@@](C)(OC)[C@@H](O)[C@H](C)O2)[C@H](C)[C@@H](O[C@@H]2O[C@H](C)C[C@H](N(C)C)[C@H]2O)[C@](C)(O)C[C@@H](C)C(=O)[C@H](C)[C@@H](O)[C@]1(C)O`, the call was inactive.
With `CCN(C(=O)c1cc(C)cc(OC[C@H](C)Nc2ccncc2)c1)C(C)C`, the compound was called inactive.
Regarding `C[C@](N)(Cc1ccc(O)c(O)c1)C(=O)O`, the compound was classed as inactive.
With `CC(O)CN(CCN(CC(C)O)CC(C)O)CC(C)O` (stereo not drawn), the outcome was inactive.
As to `CCNc1ccccc1`, the compound was called inactive.
By AC50 is commonly meant the concentration giving half of the maximal activity seen. With `CCC(C)(C)C(=O)O[C@H]1C[C@@H](C)C=C2C=C[C@H](C)[C@H](CC[C@@H]3C[C@@H](O)CC(=O)O3)[C@H]21`, the AC50 was 666 nM (active).
For `CC[C@H](C)C(=O)O[C@H]1C[C@@H](C)C=C2C=C[C@H](C)[C@H](CC[C@@H]3C[C@@H](O)CC(=O)O3)[C@H]21`, the compound was classed as inactive.
As to `CCCCCCCCCCCCCCCO`, the call was inactive.
Consider `Cn1c(=O)c2c(ncn2C)n(C)c1=O`, for which the result was inactive.
As to `CCCCCCc1ccc(O)cc1O`, the result was inactive.
For `CC(C)=CCCC(C)CCO` (stereo not drawn), the compound was classed as inactive.
On to `CN(C)c1ccc(Cc2ccc(N(C)C)cc2)cc1`, for which the result was inactive.
On the same count and under the same terms, for `CCOCCO` the value was “inactive”; for `CN(C)c1ccc(N=NS(=O)(=O)O)cc1`, “inactive”.
`CCCC(=O)OCC`: the result was inactive.
Consider `Cc1ccc(O)cc1`, for which the outcome was inactive.
`O=c1[nH]c2ccc(S(=O)CCN3CCC(Cc4ccc(F)cc4)CC3)cc2o1` (stereo not drawn): the outcome was inactive.
On the same count and under the same terms, to `CNCc1ccc(NC(=O)c2c[nH]c3c2C(=O)CCC3)cc1` belongs “inactive”.
As for `CCCCC(CC)COC(=O)c1ccc(C(=O)OCC(CC)CCCC)cc1` (stereo not drawn), the compound was classed as inactive.
With `NC(=O)NO`, the compound was classed as inactive.
Still for that read-out and setting: to `CCc1cc(SCc2sc(-c3ccc(C(F)(F)F)cc3)nc2CN2CCN(c3ccc(OC)cc3)CC2)ccc1OCC(=O)O` belongs “inactive”; to `CC1=CC(=O)CC(C)(C)C1`, “inactive”; to `CC(C)=CCC/C(C)=C/CO`, “inactive”.
In the case of `Clc1nc(Cl)c(Cl)c(Cl)c1Cl`, the outcome was inactive.
The same measure, in the same setting: for `CC(=O)OC[C@H]1O[C@@](COC(C)=O)(O[C@H]2O[C@H](COC(C)=O)[C@@H](OC(C)=O)[C@H](OC(C)=O)[C@H]2OC(C)=O)[C@@H](OC(C)=O)[C@@H]1OC(C)=O` the value was “inactive”; for `CCCCC(CC)COC(=O)CCCCCCCCC(=O)OCC(CC)CCCC` (stereo not drawn), “inactive”; for `CC(C)=CCC/C(C)=C\CO`, “inactive”.

A short description of another assay: Tanguay_ZF_120hpf_CIRC_legacy: (Legacy) Oregon State University Tanguay Lab 120 Hour Post-fertilization zebrafish Assay for Circulatory Malformation (AID 2283651). The method in brief:
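Using wild-type Tropical 5D zebrafish, we exposed dechorionated embryos from 6 to 120 hpf in embryo medium with 0.64% DMSO. Circulatory defects were scored as present or absent; 5uM trimethyltin chloride served as positive control.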
In the case of `C=CCCCCCCCCC(=O)O`, the outcome was inactive.
Turning to `Cn1c(=O)cc(Oc2ccc(F)cc2F)c2cnc(NCC(C)(C)O)nc21`, the outcome was inactive.
The same measure, in the same setting: to `CC[C@H]1OC(=O)[C@H](C)[C@@H](O[C@H]2C[C@@](C)(OC)[C@@H](O)[C@H](C)O2)[C@H](C)[C@@H](O[C@@H]2O[C@H](C)C[C@H](N(C)C)[C@H]2O)[C@](C)(O)C[C@@H](C)C(=O)[C@H](C)[C@@H](O)[C@]1(C)O` belongs “inactive”.
With `CCN(C(=O)c1cc(C)cc(OC[C@H](C)Nc2ccncc2)c1)C(C)C`, the call was inactive.
Still for that read-out and setting: to `C[C@](N)(Cc1ccc(O)c(O)c1)C(=O)O` belongs “inactive”; to `CC(O)CN(CCN(CC(C)O)CC(C)O)CC(C)O` (stereo not drawn), “inactive”.
Consider `CCNc1ccccc1`, for which the compound was classed as inactive.
For `CCC(C)(C)C(=O)O[C@H]1C[C@@H](C)C=C2C=C[C@H](C)[C@H](CC[C@@H]3C[C@@H](O)CC(=O)O3)[C@H]21`, the result was inactive.
As for `CC[C@H](C)C(=O)O[C@H]1C[C@@H](C)C=C2C=C[C@H](C)[C@H](CC[C@@H]3C[C@@H](O)CC(=O)O3)[C@H]21`, the result was inactive.
Still for that read-out and setting: to `CCCCCCCCCCCCCCCO` belongs “inactive”; to `Cn1c(=O)c2c(ncn2C)n(C)c1=O`, “inactive”; to `CCCCCCc1ccc(O)cc1O`, “inactive”.
Turning to `CC(C)=CCCC(C)CCO` (stereo not drawn), the result was inactive.
On the same count and under the same terms, to `CN(C)c1ccc(Cc2ccc(N(C)C)cc2)cc1` belongs “inactive”; to `CCOCCO`, “inactive”.
As to `CN(C)c1ccc(N=NS(=O)(=O)O)cc1`, the call was inactive.
Consider `CCCC(=O)OCC`, for which the compound was classed as inactive.
Regarding `Cc1ccc(O)cc1`, the compound was called inactive.
For the compound `O=c1[nH]c2ccc(S(=O)CCN3CCC(Cc4ccc(F)cc4)CC3)cc2o1` (stereo not drawn), the outcome was inactive.
On the same count and under the same terms, to `CNCc1ccc(NC(=O)c2c[nH]c3c2C(=O)CCC3)cc1` belongs “inactive”; to `CCCCC(CC)COC(=O)c1ccc(C(=O)OCC(CC)CCCC)cc1` (stereo not drawn), “inactive”; to `NC(=O)NO`, “inactive”.
For `CCc1cc(SCc2sc(-c3ccc(C(F)(F)F)cc3)nc2CN2CCN(c3ccc(OC)cc3)CC2)ccc1OCC(=O)O`, the call was inactive.
On the same count and under the same terms, for `CC1=CC(=O)CC(C)(C)C1` the value was “inactive”; for `CC(C)=CCC/C(C)=C/CO`, “inactive”; for `Clc1nc(Cl)c(Cl)c(Cl)c1Cl`, “inactive”.
For the compound `CC(=O)OC[C@H]1O[C@@](COC(C)=O)(O[C@H]2O[C@H](COC(C)=O)[C@@H](OC(C)=O)[C@H](OC(C)=O)[C@H]2OC(C)=O)[C@@H](OC(C)=O)[C@@H]1OC(C)=O`, the outcome was inactive.
Consider `CCCCC(CC)COC(=O)CCCCCCCCC(=O)OCC(CC)CCCC` (stereo not drawn), for which the compound was called inactive.
On the same count and under the same terms, for `CC(C)=CCC/C(C)=C\CO` the value was “inactive”.
